Redox H2O2 prof: compounds producing H2O2 with reducing agent – biochemical, NIH compound library profiling, artefact control for MLSCN library redox annotation, primary screen; DTT-dependent redox cycling H2O2, phenol red/HRP absorbance; 100% = 100 µM peroxide control, 0% = buffer; activation, % at 10 µM; 200,000 compounds, 0.03% hits; AID 878;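 active means activation of at least 50% relative to the plate's high and low controls in the primary single-dose screen; inactive means activation below 50%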;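 further: compound incubated with DTT at 0.8 mM final as the reducing agent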
Autophagy mod: alters autophagy in cells. MEF GFP-LC3 puncta imaging; test concentration mostly 10 µM. 190,000 compounds, 0.98% hits. calls only at 10 µM (by protocol);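 active means percentage of spot-positive cells more than 3 SD above its plate mean, without a fluorescence outlier flag or 80% toxicity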
Efa HMGR inh: E. faecalis class II HMG-CoA reductase inhibition. 190,000 compounds, 0.41% hits. purified E. faecalis HMGR, NADPH absorbance 340 nm kinetic. inhibition, % at 10 µM;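 active means inhibition above a set limit, the median over all tested compounds plus 3 SD, cut at about 9.5% in these data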;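 further: enzyme runs in reverse so mevalonate oxidation gives rising NADPH absorbance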
Ins promoter up: MIN6 insulin promoter up-regulation. MIN6 insulin promoter-GFP reporter, high-content imaging; stronger effect = higher value. z-score at 5 µM. 190,000 compounds, 0.3% hits. AID 1625;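 active means z-score above 3 at 5 µM with at least 500 cells counted in the well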
p47phox inh: p47phox (human) inhibition; P14598; p47phox/p22phox peptide binding, fluorescence polarization, 2 h; inhibition, % at 24.7 µM; 220,000 compounds, 0.53% hits; AID 1274;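 active means inhibition above about 30%, limit read from the data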
Target sequence (P14598 whole entry, looked up): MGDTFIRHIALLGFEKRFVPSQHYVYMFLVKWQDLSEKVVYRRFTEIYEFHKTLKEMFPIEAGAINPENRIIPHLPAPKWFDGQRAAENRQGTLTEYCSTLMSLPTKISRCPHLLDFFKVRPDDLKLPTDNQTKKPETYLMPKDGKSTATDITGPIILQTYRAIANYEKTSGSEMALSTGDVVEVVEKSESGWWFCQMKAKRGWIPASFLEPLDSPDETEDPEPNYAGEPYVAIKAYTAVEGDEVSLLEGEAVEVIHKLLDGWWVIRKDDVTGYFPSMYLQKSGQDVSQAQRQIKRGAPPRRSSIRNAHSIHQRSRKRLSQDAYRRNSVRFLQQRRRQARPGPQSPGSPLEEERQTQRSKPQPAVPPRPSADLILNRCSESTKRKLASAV
Arbovirus inh: blocks arbovirus infection; arbovirus infection cell-based antiviral screen; inhibition, % at 10 µM; 200,000 compounds, 0.37% hits; AID 1251; in the data active means inhibition above about 30%
Large screens that a line does not name were inactive. An excerpt weighted towards active compounds, which were near 2.2% of everything screened.

O=C(Cc1ccc(Cl)cc1)Nc1ccc(NC(=O)c2cccs2)cc1	Autophagy mod active
CN(C)c1ccc(/C=c2\sc3nc(-c4ccccc4)nn3c2=O)cc1	p47phox inh 41.6
O=C(Nc1ccc(-n2nncc2-c2ccco2)cc1)c1cc2ccccc2oc1=O	none
CC(C)(C)NC(=S)NC(C)(C)C	none (no result: Redox H2O2 prof, Autophagy mod, Efa HMGR inh, Arbovirus inh)
Cc1ccc(NC(=O)CSc2nc3ccccc3c(=O)n2CCCC(=O)N2CCCC2)cc1	none
CC(C)(C)c1ccc(C(=O)NNC(=S)NCC2CCCO2)cc1 (centres undefined)	none
CCOC(=O)c1c(NC(=O)COC(=O)C2CC2C)sc(C)c1C (centres undefined)	none
CCOC(=O)c1cc(N)cc([N+](=O)[O-])c1	none
COc1ccc(N2C(=O)CCC(C(=O)N3CCCCC3)C2c2ccc(OC)c(OC)c2)cc1 (centres undefined)	none
CCc1ccc(NC(=O)c2cc(C(C)C)on2)cc1	Ins promoter up 3.36
CC(=N[C@@H]1CCCC[C@H]1N=C(C)c1ccccc1O)c1ccccc1O	none
COc1ccc(/C=N/NC(=O)c2cc(C)oc2C)cc1OC	none (no result: Redox H2O2 prof, Autophagy mod, Efa HMGR inh, Arbovirus inh)
O=S(=O)([N-]c1nc2ccccc2nc1-[n+]1ccccc1)c1ccccc1	none
CCOC(=O)N1CCc2c(sc3c2c(=O)n(Cc2ccccc2)c(=O)n3Cc2cccc(C)c2)C1	none
CCN(CC)CCN(C(=O)Cn1nnc(-c2ccc(C)o2)n1)C(C(=O)NC(C)(C)C)c1cccs1 (centres undefined)	none
OCC1(CCOc2ccccc2)CCN(Cc2cn[nH]c2-c2ccc(F)cc2)CC1	none
Cc1cc(NC(=O)c2cccs2)n(-c2nc3ccccc3[nH]2)n1	none
O=C1CCCC2=C1C(c1ccccc1)CC(=O)N2c1ccc(F)cc1F (centres undefined)	Efa HMGR inh 12
CCOC(=O)c1sc2cc([N+](=O)[O-])cc(SCC(C)C)c2c1N	Autophagy mod active (no result: Ins promoter up)
O=C(NCCCO)c1ccc(CSc2nc3ccccc3[nH]2)cc1	Efa HMGR inh 13 (no result: p47phox inh)
Cc1ccc(C)c(N2CCN(CCCNC(=O)Cn3cccc3C(=O)c3ccccc3)CC2)c1	Autophagy mod active (no result: Ins promoter up)
Cc1ccc(-c2nc(NC(=O)c3nn(C)cc3[N+](=O)[O-])sc2C)cc1	Autophagy mod active
CCOC(=O)c1[nH]c2c(c1-c1ccccc1)C(=O)CC(c1ccccc1)C2 (centres undefined)	none
N#CCCN/N=C(\Cc1nc2ccccc2[nH]1)c1ccccc1	none
CCn1c2ccccc2c2cc(CN3CCN(Cc4cc(OC)ccc4O)CC3)ccc21	Autophagy mod active
COc1ccc2cc3cc(C(=O)NCCN4CCN(Cc5ccccc5)CC4)oc3nc2c1	Autophagy mod active
CCc1cc(=S)n2c([nH]c3ccccc32)c1C#N	none
Cc1ccc(NC(=O)CSc2nc3ccccc3c(=O)n2CCCN2CCCCC2)cc1C	Autophagy mod active
Cc1ccc(C2C=C(c3ccc4c(c3)OCO4)Nc3ncnn32)cc1 (centres undefined)	Arbovirus inh 84.5 (no result: Ins promoter up)
Cc1cc(C)c(C(=O)CN2C(=O)NC3(CCCCCC3)C2=O)cc1C	Autophagy mod active
CC(=O)N1CC2(C)CN(C(C)=O)CC(C)(C1)C2	Efa HMGR inh 22
CC(C)Oc1ccccc1C1CC(=O)Nc2c1c(=O)n(C)c(=O)n2C (centres undefined)	Ins promoter up inconclusive
Cc1ccc(S(=O)(=O)N2CCCC2C(=O)N(C)Cc2cccs2)cc1 (centres undefined)	Ins promoter up 4.2
Cc1ccc(C)c(N2CCN(C(=O)CNS(=O)(=O)c3cccs3)CC2)c1	none
COc1cccc(C2=CC(c3ccc(C)cc3)n3ncnc3N2)c1 (centres undefined)	Arbovirus inh 65.8 (no result: Ins promoter up)
CCN1C(=O)C(O)(C2COC(C)(C)CC2=O)c2cc(Br)ccc21 (centres undefined)	Autophagy mod active (no result: Ins promoter up)
COC(=O)C1=C(C)N(C)C(=S)N(C)C1c1ccc(OC)cc1 (centres undefined)	Efa HMGR inh 12
CC(C)[C@H](NC(N)=O)C(=O)Nc1cccc([N+](=O)[O-])c1	none
CC1(c2ccccc2)CC(C)(C)N2C(=O)Cc3cccc1c32 (centres undefined)	none
N#Cc1ccc(-c2cccnc2)nc1SCC(=O)Nc1sc2c(c1C#N)CCC2	none
O=C(Nc1ccc2c(c1)nc1n2CCSC1)c1ccco1	Autophagy mod active
CN1C(=O)CC(N2CCN(Cc3ccc(Cl)cc3)CC2)C1=O (centres undefined)	Ins promoter up 3.88
C=CCSc1nc2c(sc3nc(C)cc(C)c32)c(=O)[nH]1	Arbovirus inh 65 (no result: Ins promoter up)
C=CCC(c1ccccc1)N(C(C)=O)c1ccco1 (centres undefined)	Ins promoter up 3.6
COc1cccc(C(c2nnnn2Cc2ccccc2)N2CCN(C3CCCC3)CC2)c1OC (centres undefined)	Autophagy mod active
O=C(COC(=O)CC1CC2CCC1C2)Nc1cccc(S(=O)(=O)NC2=NCCCCC2)c1 (centres undefined)	none
COc1cc(C(=O)Nc2nc(-c3ccc(Cl)cc3)c(C)s2)ccc1OCC(=O)Nc1ccc(F)cc1	none
CCOc1ccc2nc(COC(=O)c3ccco3)c(C(C)=O)[n+]([O-])c2c1	p47phox inh 47.6
Clc1ccc(-n2nnnc2Sc2ncnc3sccc23)cc1	Autophagy mod active (no result: Efa HMGR inh, Ins promoter up, p47phox inh, Arbovirus inh)
CSc1cccc(NC(=S)N(CCCN2CCCC2)Cc2cccn2Cc2ccc(Cl)cc2)c1	p47phox inh 32.1
COC(=O)c1[nH]c2c(c1C)C(=O)CC(c1ccccc1)C2 (centres undefined)	Autophagy mod active
CC(=O)Nc1ccc(/C=N/Nc2nc3ccccc3[nH]2)cc1	none

Screening results deposited in PubChem BioAssay by several laboratories.
